{"source": "the antibiotic and cytotoxicity screens of Wong et al. (2023)", "note": "In all, about 39,000 compounds went through this assay and about 3,300 (8.5%) were called active. Shown is part of a subset that was picked to be rich in actives."}
{"system": "HepG2", "assay": "cytotoxicity call (relative viability < 0.9)", "conditions": "10 µM"}
{"smiles": "O=C(CCCCCCC(=O)Nc1ccc([C@H]2C[C@H](c3ccccc3)O[C@H](c3ccccc3)O2)cc1)NO", "cytotoxicity call": "inactive"}
{"smiles": "C[C@@H]1CCCCO[C@H](CN(C)C(=O)NC2CCCCC2)[C@H](C)CN([C@@H](C)CO)C(=O)c2cc(NC(=O)C3CCCCC3)ccc2O1", "cytotoxicity call": "inactive"}
{"smiles": "C[C@@H]1CN([C@H](C)CO)C(=O)Cc2cc(NC(=O)Nc3ccc(C(F)(F)F)cc3)ccc2O[C@H]1CN(C)C(=O)Nc1ccc(F)cc1", "cytotoxicity call": "inactive"}
{"smiles": "C[C@H](CO)N1C[C@H](C)[C@H](CN(C)Cc2ccc(Cl)c(Cl)c2)Oc2ccc(NC(=O)Nc3cccc4ccccc34)cc2CC1=O", "cytotoxicity call": "inactive"}
{"smiles": "CO[C@@H]1CN(C)C(=O)c2ccc(NC(=O)CC(F)(F)F)cc2OC[C@@H](C)N(C(=O)C2CCOCC2)C[C@@H]1C", "cytotoxicity call": "inactive"}
{"smiles": "C[C@@H]1CCCCO[C@@H](CN(C)S(=O)(=O)c2ccccc2)[C@H](C)CN([C@H](C)CO)C(=O)c2cc(NC(=O)c3ccccc3)ccc2O1", "cytotoxicity call": "inactive"}
{"smiles": "Cc1ccc(S(=O)(=O)N(C)C[C@@H]2Oc3ccc(NC(=O)C4CC4)cc3C(=O)N([C@@H](C)CO)C[C@@H]2C)cc1", "cytotoxicity call": "inactive"}
{"smiles": "c1ccc2c([C@@H]3CCCN3)cccc2c1", "cytotoxicity call": "inactive"}
{"smiles": "O=C1c2ccccc2[C@@]2(Cc3ccccc3N(CC(F)(F)F)C2=O)[C@H](c2ccc(CO)cc2)N1C1CCCCC1", "cytotoxicity call": "inactive"}
{"smiles": "C[C@@H]1CN([C@@H](C)CO)C(=O)c2cc(NC(=O)Cn3cnnn3)ccc2O[C@H]1CN(C)C(=O)Nc1ccc2c(c1)OCO2", "cytotoxicity call": "inactive"}
{"smiles": "Cc1ccc(S(=O)(=O)N(C)C[C@@H]2Oc3ccc(NC(=O)Cn4cnnn4)cc3C(=O)N([C@@H](C)CO)C[C@@H]2C)cc1", "cytotoxicity call": "inactive"}
{"smiles": "C[C@@H]1CN([C@@H](C)CO)C(=O)c2cc(NC(=O)Cc3ccccc3)ccc2O[C@@H](C)CCCCO[C@@H]1CN(C)S(=O)(=O)c1ccc(Cl)cc1", "cytotoxicity call": "inactive"}
{"smiles": "C[C@@H]1CCCCO[C@H](CN(C)Cc2ccccc2)[C@H](C)CN([C@H](C)CO)C(=O)c2cc(NC(=O)Nc3ccc(F)cc3)ccc2O1", "cytotoxicity call": "inactive"}
{"smiles": "O=C(C[C@@H]1C=C[C@H](NC(=O)c2ccc(F)cc2)[C@H](CO)O1)NCc1ccncn1", "cytotoxicity call": "inactive"}
{"smiles": "C[C@H](CO)N1C[C@H](C)[C@@H](CN(C)Cc2ccc(-c3ccccc3)cc2)Oc2c(NS(=O)(=O)c3ccc(F)cc3)cccc2C1=O", "cytotoxicity call": "active"}
{"smiles": "C[C@H](CO)N1C[C@H](C)[C@@H](CN(C)Cc2ccc(Oc3ccccc3)cc2)Oc2ccc(NS(=O)(=O)c3ccc(Cl)cc3)cc2C1=O", "cytotoxicity call": "inactive"}
{"smiles": "COc1ccccc1CNC(=O)C[C@@H]1C[C@H]2c3cc(NC(=O)C4CCOCC4)ccc3O[C@H]2[C@H](CO)O1", "cytotoxicity call": "inactive"}
{"smiles": "COC(=O)C1=C(C)NC(C)=C(C(=O)OCC(C)C)C1c1ccccc1[N+](=O)[O-]", "note": "(stereo not drawn)", "cytotoxicity call": "inactive"}
{"smiles": "COc1ccc(CN(C)C[C@H]2OCCCC[C@@H](C)Oc3ccc(NC(=O)Nc4cccc5ccccc45)cc3C(=O)N([C@H](C)CO)C[C@H]2C)cc1", "cytotoxicity call": "inactive"}
{"smiles": "COc1cccc(-c2ccc3c(c2)O[C@H](CN(C)Cc2cncnc2)[C@@H](C)CN([C@@H](C)CO)S3(=O)=O)c1", "cytotoxicity call": "inactive"}
{"smiles": "OCC1OC(OCCc2ccc(O)cc2)C(O)C(O)C1O", "note": "(stereo not drawn)", "cytotoxicity call": "inactive"}
{"smiles": "COc1ccc(NC(=O)Nc2cccc3c2O[C@@H](CN(C)Cc2ccc(C(F)(F)F)cc2)[C@@H](C)CN([C@@H](C)CO)C3=O)cc1", "cytotoxicity call": "inactive"}
{"smiles": "C[C@H](CO)N1C[C@H](C)[C@H](CN(C)C(=O)CN(C)C)Oc2cc(-c3cncnc3)ccc2S1(=O)=O", "cytotoxicity call": "inactive"}
{"smiles": "C[C@H]1CN([C@@H](C)CO)C(=O)c2cc(NC(=O)CCC(F)(F)F)ccc2O[C@@H]1CN(C)Cc1ccc(C(=O)Nc2ccccc2N)cc1", "cytotoxicity call": "inactive"}
{"smiles": "Cc1ccc(S(=O)(=O)Nc2ccc3c(c2)C(=O)N([C@H](C)CO)C[C@H](C)[C@H](CN(C)C(=O)Nc2cccc4ccccc24)OCCCC[C@H](C)O3)cc1", "cytotoxicity call": "active"}
{"smiles": "C[C@H](CO)N1C[C@H](C)[C@@H](CN(C)S(=O)(=O)c2cn(C)cn2)Oc2ccc(NS(=O)(=O)c3cn(C)cn3)cc2CC1=O", "cytotoxicity call": "inactive"}
{"smiles": "O=C(c1cn(Cc2cncn2Cc2ccc(Br)cc2)cc1-c1cccc2ccccc12)N1CCOCC1", "cytotoxicity call": "active"}
{"smiles": "Cc1noc(C)c1NC(=O)N(C)C[C@H]1Oc2ccc(NC(=O)c3ccncc3)cc2C(=O)N([C@H](C)CO)C[C@H]1C", "cytotoxicity call": "inactive"}
{"smiles": "COCCN1C[C@H]2CN(Cc3nccn3C)C[C@H]2C1=O", "cytotoxicity call": "inactive"}
{"smiles": "C[C@@H]1CN([C@@H](C)CO)S(=O)(=O)c2ccc(C#Cc3ccncc3)cc2O[C@@H]1CN(C)C(=O)c1ccncc1", "cytotoxicity call": "inactive"}
{"smiles": "OCCc1ccc(O)c(O[C@H]2O[C@@H](CO)[C@@H](O)[C@@H](O)[C@@H]2O)c1", "cytotoxicity call": "inactive"}
{"smiles": "C[C@@H]1CN([C@H](C)CO)C(=O)c2c(c3ccccc3n2C)-c2ccccc2CO[C@@H]1CN(C)Cc1ccc2c(c1)OCCN2C", "cytotoxicity call": "active"}
{"smiles": "C[C@H]1CCCCO[C@H](CN(C)C(=O)Nc2ccc(F)cc2)[C@@H](C)CN([C@@H](C)CO)C(=O)c2cc(NS(=O)(=O)c3cccs3)ccc2O1", "cytotoxicity call": "inactive"}
{"smiles": "COc1ccc(CN(C)C[C@@H]2OCCCC[C@H](C)Oc3ccc(NC(=O)Nc4ccc(F)cc4)cc3C(=O)N([C@@H](C)CO)C[C@H]2C)cc1", "cytotoxicity call": "inactive"}
{"smiles": "NCCCC[C@@H]1NC(=O)[C@H]2C[C@@H](C(=O)NCc3ccc(F)cc3)[C@@H](c3cccc(OCCO)c3)N2C1=O", "cytotoxicity call": "inactive"}
{"smiles": "CCO[C@H]1OC(C(=O)N2CCN(Cc3ccc4c(c3)OCO4)CC2)=C[C@@H](c2ccc(C(F)(F)F)cc2)[C@@H]1CCCOC(=O)NCCCCCC(=O)NO", "cytotoxicity call": "inactive"}
{"smiles": "CN(C)CCCCNC(=O)[C@@H]1C[C@@H]2C(=O)N[C@@H](CCCC[N+](C)(C)C)C(=O)N2[C@@H]1c1cccc(OCCO)c1", "cytotoxicity call": "inactive"}
{"smiles": "CCCNC(=O)Nc1ccc2c(c1)OC[C@H](C)N(Cc1ccc(-c3ccccn3)cc1)C[C@@H](C)[C@@H](OC)CN(C)C2=O", "cytotoxicity call": "inactive"}
{"smiles": "COC(=O)Nc1nc2cc(C(=O)c3ccccc3)ccc2[nH]1", "cytotoxicity call": "active"}
{"smiles": "CN(C)C(=O)c1cc2c(c(-c3cccc(/C=C/c4ccccc4)c3)n1)[C@H](CCO)N([S@@](=O)C(C)(C)C)C2", "cytotoxicity call": "inactive"}
{"smiles": "C[C@@H]1CN([C@H](C)CO)C(=O)Cc2cc(NC(=O)Nc3ccc4c(c3)OCO4)ccc2O[C@@H]1CN(C)Cc1ccc(Oc2ccccc2)cc1", "cytotoxicity call": "active"}
{"smiles": "Cc1c(C(=O)O)sc(=O)n1C", "cytotoxicity call": "inactive"}
{"smiles": "C[C@@H]1CCCCO[C@H](CN(C)Cc2ccc3c(c2)OCO3)[C@H](C)CN([C@H](C)CO)C(=O)c2cc(NC(=O)C3CCCCC3)ccc2O1", "cytotoxicity call": "active"}
{"smiles": "C[C@@H]1CN([C@H](C)CO)S(=O)(=O)c2ccc(C#CCN(C)C)cc2O[C@H]1CN(C)C(=O)CN(C)C", "cytotoxicity call": "inactive"}
{"smiles": "C[C@H](CO)N1C[C@H](C)[C@H](CN(C)S(=O)(=O)c2ccc(Cl)cc2)Oc2ccc(NC(=O)Cn3cnnn3)cc2CC1=O", "cytotoxicity call": "inactive"}
{"smiles": "OC[C@H]1O[C@H]([S][Au])[C@H](O)[C@@H](O)[C@@H]1O", "cytotoxicity call": "active"}
{"smiles": "CNC[C@H]1OCCCC[C@@H](C)Oc2ccc(NC(=O)Nc3cccc4ccccc34)cc2C(=O)N([C@H](C)CO)C[C@H]1C", "cytotoxicity call": "inactive"}
{"smiles": "C[C@@H]1CN([C@H](C)CO)C(=O)c2cccc(NC(=O)c3ccc(-c4nccs4)cc3)c2O[C@@H]1CN(C)C(=O)Nc1cccc2ccccc12", "cytotoxicity call": "inactive"}
{"smiles": "COc1ccc(NC(=O)N(C)C[C@H]2Oc3ccc(NC(=O)Cn4cnnn4)cc3CC(=O)N([C@@H](C)CO)C[C@@H]2C)cc1", "cytotoxicity call": "inactive"}
{"smiles": "C[C@H]1CN([C@@H](C)CO)C(=O)c2cc(NC(=O)Nc3ccccc3)ccc2O[C@@H]1CN(C)Cc1ccc(Cl)c(Cl)c1", "cytotoxicity call": "inactive"}
{"smiles": "O=C(Nc1ccc(Cl)cc1C(=O)c1ccc(Cl)cc1)c1cc(Br)ccc1NS(=O)(=O)c1ccc(Cl)cc1", "cytotoxicity call": "active"}
{"smiles": "C[C@H]1CN([C@@H](C)CO)C(=O)c2cc(NC(=O)Cc3cn(C)c4ccccc34)ccc2O[C@@H]1CN(C)S(C)(=O)=O", "cytotoxicity call": "inactive"}
{"smiles": "CN(c1ncccc1CNc1nc(Nc2ccc3c(c2)CC(=O)N3)ncc1C(F)(F)F)S(C)(=O)=O", "cytotoxicity call": "active"}
{"smiles": "C[C@@H]1CN([C@H](C)CO)C(=O)Cc2cc(NC(=O)Nc3ccc(F)cc3)ccc2O[C@H]1CN(C)C(=O)Nc1cccc2ccccc12", "cytotoxicity call": "inactive"}
{"smiles": "CCCNC(=O)C[C@H]1CC[C@@H]2[C@H](COc3ccc(NS(=O)(=O)c4ccccc4C)cc3C(=O)N2C)O1", "cytotoxicity call": "inactive"}
{"smiles": "Cc1ccc(C(=O)Nc2ccc(Oc3cc4cnn(C)c4cc3-c3cn[nH]c3)c(F)c2)c(=O)n1-c1ccc(F)cc1", "cytotoxicity call": "active"}
{"smiles": "COc1ccccc1NC(=O)N(C)C[C@H]1Oc2ncc(Br)cc2C(=O)N([C@H](C)CO)C[C@H]1C", "cytotoxicity call": "inactive"}
{"smiles": "C[C@H]1CN([C@@H](C)CO)C(=O)c2cccc(NC(=O)c3cnccn3)c2O[C@H]1CN(C)S(=O)(=O)c1ccc(Cl)cc1", "cytotoxicity call": "inactive"}
{"smiles": "COc1ccc(NC(=O)Nc2ccc3c(c2)[C@@H]2C[C@H](CC(=O)N4CCN(C)CC4)O[C@@H](CO)[C@@H]2O3)cc1", "cytotoxicity call": "inactive"}
{"smiles": "C[C@H](CO)N1C[C@H](C)[C@H](CN(C)C(=O)Cc2ccccc2)OCCCC[C@H](C)Oc2ccc(NC(=O)Nc3ccc4c(c3)OCO4)cc2C1=O", "cytotoxicity call": "active"}
{"smiles": "CO[C@H]1CN(C)C(=O)c2cc(NC(=O)C3CC3)ccc2OC[C@H](C)N(C(=O)Cc2ccccn2)C[C@H]1C", "cytotoxicity call": "inactive"}
{"smiles": "C[C@@H]1CN([C@@H](C)CO)C(=O)c2cc(NC(=O)Cc3cn(C)c4ccccc34)ccc2O[C@@H]1CN(C)Cc1ccc(-c2ccccc2)cc1", "cytotoxicity call": "active"}
{"smiles": "C[C@H]1CN([C@@H](C)CO)C(=O)c2cc(NC(=O)Nc3ccccc3)ccc2O[C@H]1CN(C)Cc1ccc(C(=O)Nc2ccccc2N)cc1", "cytotoxicity call": "inactive"}
{"smiles": "COc1cc([C@@H]2c3cc4c(cc3[C@@H](O[C@@H]3O[C@@H]5CO[C@@H](C)O[C@H]5[C@H](O)[C@H]3O)[C@H]3COC(=O)[C@H]23)OCO4)cc(OC)c1O", "cytotoxicity call": "active"}
{"smiles": "C[C@@H]1CN([C@H](C)CO)C(=O)c2cc(NC(=O)C3CCCCC3)ccc2O[C@H]1CN(C)Cc1ccc(-c2ccccc2)cc1", "cytotoxicity call": "inactive"}
{"smiles": "C[C@@H]1CN([C@@H](C)CO)C(=O)c2cc(NS(=O)(=O)c3ccc(F)cc3)ccc2O[C@@H](C)CCCCO[C@H]1CN(C)S(=O)(=O)c1ccc(Cl)cc1", "cytotoxicity call": "inactive"}
{"smiles": "C[N+](C)(CCOc1ccccc1)Cc1ccccc1.O=C(O)c1cc2ccccc2c(Br)c1O", "cytotoxicity call": "inactive"}
{"smiles": "COc1ccc(NC(=O)Nc2cccc3c2O[C@@H](CN(C)CC2CCCCC2)[C@@H](C)CN([C@@H](C)CO)C3=O)cc1", "cytotoxicity call": "inactive"}
